Bioassay records as filed in PubChem.
A selection: hits, their analogues and other compounds. The true share with any hit is near 2.4%.
Pol kappa inh-1 – blocks human DNA polymerase kappa activity; Potency, µM (highest dose often 107 µM), usual class: inhibitors; 400,000 compounds, 0.53% hits; purified Pol kappa, fluorescent DNA synthesis assay, 10 min
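Activity was followed as the change in fluorescence between reads at 0 and 10 min after starting the reaction with 50 nM substrate. Beforehand, 10 nM polymerase had been preincubated with compound for 15 min at room temperature.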
Pol eta inh-1 – inhibitors of human DNA polymerase eta; Q9Y253; recombinant Pol eta, fluorescent DNA replication assay; Potency, µM (series often up to 114 µM), actives largely listed as inhibitors; 390,000 compounds, 1.2% hits; AID 588591
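Pol eta at 10 nM preincubated with compounds 15 min at room temperature; reaction started with fluorescent substrate (50 nM final) and read kinetically at 0 and 10 min.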
Pol beta inh – blocks human DNA polymerase beta activity; 340,000 compounds, 1.3% hits; Pol beta primer extension/strand displacement, fluorescence kinetic; Potency, µM (doses to about 114 µM), usual class: inhibitors
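Human Pol beta at 10 nM; strand-displacement substrate 50 nM final. Compound exposure 15 min at room temperature before start, reaction 10 min at room temperature.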
POLI inh – blocks human DNA polymerase iota activity; Q9UNA4; Pol iota fluorescent replication assay, 10 min; Potency, µM (highest dose often 115 µM), most hits filed as inhibitors; 390,000 compounds, 1% hits; AID 588590
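Pol iota at 10 nM preincubated 15 min with compounds at room temperature; reaction started with fluorescent substrate, 50 nM final. Fluorescence read kinetically at 0 and 10 min; buffer-only wells as negative control.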
GLS inh – glutaminase GLS (human) inhibition | O94925 | GLS enzymatic activity, qHTS titration | 410,000 compounds, 0.21% hits | AID 624170 | Potency, µM (series often up to 45.5 µM), actives largely listed as inhibitors
Target sequence (O94925 whole entry, looked up): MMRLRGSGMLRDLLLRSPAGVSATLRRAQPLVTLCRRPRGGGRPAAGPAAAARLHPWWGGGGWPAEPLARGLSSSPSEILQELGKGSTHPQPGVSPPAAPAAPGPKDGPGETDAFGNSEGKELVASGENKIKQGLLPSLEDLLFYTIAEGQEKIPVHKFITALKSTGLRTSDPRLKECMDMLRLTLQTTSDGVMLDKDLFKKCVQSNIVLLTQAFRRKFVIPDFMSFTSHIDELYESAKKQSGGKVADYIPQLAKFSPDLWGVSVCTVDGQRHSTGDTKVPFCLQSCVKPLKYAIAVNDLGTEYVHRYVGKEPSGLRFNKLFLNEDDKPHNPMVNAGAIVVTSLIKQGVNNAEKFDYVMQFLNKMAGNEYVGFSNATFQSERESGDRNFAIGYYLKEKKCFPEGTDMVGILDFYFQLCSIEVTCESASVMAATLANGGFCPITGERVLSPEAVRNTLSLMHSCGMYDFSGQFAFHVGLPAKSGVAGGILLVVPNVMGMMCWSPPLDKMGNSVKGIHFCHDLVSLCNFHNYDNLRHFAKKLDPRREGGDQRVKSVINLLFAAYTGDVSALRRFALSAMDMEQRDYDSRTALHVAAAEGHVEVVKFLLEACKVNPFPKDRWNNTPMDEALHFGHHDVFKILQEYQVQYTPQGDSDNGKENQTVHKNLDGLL
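Read-out is an Amplex red fluorescence increase coupled through glutamate oxidase and HRP, measured before and after 30 min room-temperature incubation. hKGA is in 45 mM KH2PO4 (pH 8.2) with 0.02% Tween-20; glutamine added as 1mM solution.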
GCN5L2 inh – blocks human GCN5L2 histone acetyltransferase. Q92830. GCN5L2 HAT assay, ThioGlo1 CoA-SH fluorescence. Potency, µM (doses to about 58.9 µM), hits mostly inhibitors. 390,000 compounds, 0.21% hits. AID 504327
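Free CoA generated was detected with ThioGlo1 (50uM) fluorescence at Ex340nm/Em540nm, read immediately and after 20 min at room temperature. Enzyme, 20 nM in HEPES pH 7.5 buffer, saw compounds 15 min before adding 75uM H3(1-25) peptide and 70uM acetyl-CoA.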
GALK inh confirm – galactokinase (human) inhibition, confirmation. shares compounds with Pol eta inh-1. 150 compounds, 70% hits. purified GALK, Kinase-Glo ATP depletion luminescence. Potency, µM (highest dose often 115 µM), hits mostly inhibitors. AID 2015
Redox cycling – redox cycling activity in phenol red-HRP assay; 150 compounds, 40% hits; shares compounds with Pol eta inh-1; Potency, µM (top dose mostly 115 µM), actives largely listed as inhibitors; Phenol red-HRP H2O2 redox cycling, absorbance 600 nm; AID 2035
HEK293 tox – counter-screen for GALK inhibitors: HEK293 cell cytotoxicity. shares compounds with Pol eta inh-1. HEK-293 viability, ATP luminescence (CellTiter-Glo), 24/48 h. Potency, µM (doses to about 46.1 µM), most hits filed as inhibitors. 170 compounds, 10% hits. AID 2547
Pol kappa inh-2 – Pol kappa (human) inhibition, cherry-pick confirmation; 920 compounds, 76% hits; Potency, µM, most hits filed as inhibitors; purified Pol-kappa, fluorescent strand-displacement substrate; shares compounds with Pol eta inh-1; AID 720501
Pol eta inh-2 – Pol eta (human) inhibition, cherry-pick confirmation | shares compounds with Pol eta inh-1 | Pol eta primer extension, TAMRA/BHQ fluorescence, 10 min | Potency, µM, actives largely listed as inhibitors | 2,600 compounds, 64% hits | AID 720502
A number is an active result; n = inactive; u = inconclusive; x = no result shown. Calls come from the whole dose curve; as a rule, active = well fitted curve in the direction sought with a large enough effect; inconclusive = small, poorly fitted or top-dose-only effect, or another doubt; inactive = no such curve, though single readings can be large; an effect the other way counts as inactive or inconclusive.

SMILES	Pol kappa inh-1	Pol eta inh-1	Pol beta inh	POLI inh	GLS inh	GCN5L2 inh	Pol eta inh-2	others
O=C(CC(C(=O)O)n1ccnc1)c1ccc(Cl)cc1 (stereo not given)	n	x	x	u	x	x	x
COC(=O)c1ccc(CSc2ccc3nnc(-c4ccccn4)n3n2)o1	n	n	n	n	n	n	x	GALK inh confirm=n;Redox cycling=n;HEK293 tox=n
COC(=O)c1ccc(CSc2nc3ccncc3n2Cc2ccc(F)cc2)cc1	n	n	u	n	n	n	x
O=S(=O)(c1ccc2ncccc2c1)N1CCN(c2nc(-c3cccs3)nc3ccccc23)CC1	n	x	x	n	x	x	x
COc1ccc2oc(C(=O)Nc3ccc(N4CCOCC4)cc3)c(C)c2c1	u	13µM	x	u	n	n	38
N#Cc1cc(C(=O)c2cc(F)ccc2O)cn(-c2nccs2)c1=O	u	28µM	18µM	u	u	n	u
COCCCNS(=O)(=O)c1cc(-c2onc(C)c2C)ccc1OC	n	n	n	n	n	n	x
CC1=N/C(=C/c2ccco2)C(=O)O1	50.1µM	10µM	10µM	u	n	n	30.1
O=C(C=C1SCCS1)/C=C/c1ccco1	u	18µM	22µM	35µM	n	u	u
COc1ccc(CN2C(=O)N(c3ccc(F)cc3)C(=O)C2CC(=O)Nc2ccccc2)cc1 (stereo not given)	n	n	n	n	n	n	x
CN(CC(=O)N1CCOCC1)Cc1c(Cl)cccc1NC(=O)c1ccccc1	x	x	x	x	n	x	x
CCOc1ccc(C(=O)N/N=C/c2ccc(-c3ccc(S(=O)(=O)Nc4ncccn4)cc3)o2)cc1	u	22µM	n	18µM	n	n	u	Pol kappa inh-2=24
O=C(COC(=O)Cc1ccc(Cl)c(Cl)c1)NCc1ccco1	n	n	x	n	n	n	x
CCN1C(=O)c2cccc3c(S(=O)(=O)NCc4cccnc4)ccc1c23	n	n	n	n	n	n	x
CCCc1cc(=O)[nH]c2nnc(SCCC(C)C)n12	n	n	n	n	n	n	x
CCCCCn1c(=O)[nH]c2cc(C(=O)NCc3ccc(F)cc3)ccc2c1=O	n	n	u	n	n	n	x
O=c1[nH]c2ccc(S(=O)(=O)N3CCN(S(=O)(=O)c4c(F)cccc4F)CC3)cc2[nH]c1=O	x	x	x	x	x	x	x	Pol kappa inh-2=53
CNc1ccc(C=O)cc1Br	n	x	x	n	x	x	x
CCOc1ccc(OCC(=O)NCCS(=O)(=O)N2CCN(c3ccc(OC)cc3)CC2)cc1	n	n	n	n	n	n	x
CCN(CC)c1ccc(C(=O)NNC(=O)CCl)cc1	n	n	n	n	n	n	x
C[N+]1(CC(=O)c2ccc(I)cc2)CCOCC1	n	x	x	n	x	x	x
